PostGolgi yeast – growth inhibition of a yeast mutant, post-Golgi transport screen; post-Golgi transport phenotypic cell assay; inhibition, % at 10 µM; 0.9% of 98,000 active;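 further: yeast cells grown in 1536-well plates; yeast grown about 18 h at 30C before absorbance read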
PostGolgi ctrl – inhibits growth of the yeast control strain | efflux-deficient yeast background strain, growth absorbance A615, 16 h | inhibition, % at 10 µM | 5% of 98,000 active
CYP2C9 act – CYP2C9 (human) activation. P11712. recombinant CYP2C9, luciferin-H conversion, luminescence; stronger effect = higher value; factor 1 = untreated enzyme, 0 = blocked. activation factor at 5 µM. 1.4% of 96,000 active. AID 1024;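 active means activation factor of 2 or more for CYP2C9 at a 5 µM dose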
Target sequence (P11712 whole entry, looked up): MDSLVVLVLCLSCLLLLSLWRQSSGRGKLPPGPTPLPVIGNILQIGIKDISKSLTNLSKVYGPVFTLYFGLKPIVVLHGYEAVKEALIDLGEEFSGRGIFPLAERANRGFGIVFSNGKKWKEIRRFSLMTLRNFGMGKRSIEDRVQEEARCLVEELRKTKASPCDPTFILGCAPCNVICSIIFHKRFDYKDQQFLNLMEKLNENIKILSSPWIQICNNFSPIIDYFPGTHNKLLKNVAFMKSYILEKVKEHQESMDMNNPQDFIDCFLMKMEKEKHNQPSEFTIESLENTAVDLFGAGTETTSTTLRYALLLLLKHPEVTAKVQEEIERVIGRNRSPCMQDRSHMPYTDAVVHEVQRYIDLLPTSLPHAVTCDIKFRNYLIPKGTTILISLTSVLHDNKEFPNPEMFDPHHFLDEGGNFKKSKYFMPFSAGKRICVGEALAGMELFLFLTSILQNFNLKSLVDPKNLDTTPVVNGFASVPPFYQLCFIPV
CYP2C9 inh – human CYP2C9 inhibition; inhibition, % at 5 µM; P11712; CYP2C9 Supersomes, luciferin-H conversion, luminescence; 20% of 96,000 active;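 active means blocking of liver enzyme CYP2C9 beyond about 50% at 5 µM, limit read from the data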
CYP2C19 inhib – blocks human cytochrome P450 2C19. P33261. CYP2C19 Supersomes, luciferin-H EGE luminescence, 30 min. inhibition, % at 5 µM. 21% of 96,000 active. AID 778;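 active means CYP2C19 inhibition above a set limit at 5 µM in the primary screen, cut at about 50% in these data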
CYP2C19 act – cytochrome P450 2C19 (human) activation; P33261; recombinant CYP2C19, luciferin-H EGE luminescence; stronger effect = higher value; 0 = fully inhibited enzyme, 1 = untreated enzyme; activation factor at 5 µM; 96,000 tested, under 10 active; AID 1025;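 active means activation factor of at least 2 at 5 µM in the primary screen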
Numbers stand for hits; – = inactive; · = not tested or not shown. In the library only some 32% were active in any assay of this set; here they are far more common. Unless noted, no stated cut-off is given here; in the data, active means inhibition above about 30%; inactive means the rest.

SMILES	PostGolgi yeast	PostGolgi ctrl	CYP2C9 act	CYP2C9 inh	CYP2C19 inhib	CYP2C19 act
CCCCn1ccnc1C(=O)c1cc(S(=O)(=O)N2CCOCC2)ccc1C	–	–	–	69.3	60.1	–
CC(C)NC(=O)c1onc(CSc2ccc(Cl)cc2)c1C(=O)O	–	–	–	70.1	–	–
COc1ccc(-c2nc(-c3cccs3)c(-c3cccs3)[nH]2)cc1OC	–	38	–	81	83	–
CN(C)CCNC(=O)c1ccc2c(c1)N(Cc1ccc(F)cc1)CCS2	–	–	–	–	–	–
COC(=O)CNC(=O)C1CCCN1C(=O)OC(C)(C)C (stereo not given)	–	–	–	–	–	–
Cc1cc2c(cc(C(=O)OCC(=O)NCc3cccs3)n2C(C)C)o1	–	57	–	65	50	–
O=C(CN1CCCc2ccccc21)NCc1ccc2c(c1)OCO2	·	·	–	–	98.9	–
N#CCCN1CCN(Cn2c3ccccc3c3ccccc32)CC1	–	–	–	–	–	–
COc1ccccc1-c1nc(-c2ccc(C)nc2OC)no1	–	–	–	–	61.5	–
O=C(NCc1ccco1)Oc1ccccc1	–	–	–	–	–	–
O=C1C=C(NCCN2CCOCC2)CC(c2ccccc2)C1 (stereo not given)	–	–	–	–	–	–
COCCNC(=O)CSc1nc2cc(OC)c(OC)cc2c(=O)n1Cc1ccc(OC)cc1	–	46	–	–	–	–
C[C@H](NC(=O)c1ccco1)C(=O)Nc1ccc(S(=O)(=O)N2CCCC2)cc1	–	–	–	–	–	–
Cc1n[nH]c(C)c1S(=O)(=O)N1CCN(C(=O)c2ccco2)CC1	–	–	–	–	–	–
Cc1ccc(/C=N/n2cnnc2)s1	–	–	–	–	–	–
Cc1cc(C)c2[nH]c(=O)c(C(c3nnnn3CC3CCCO3)N3CCCC(C)C3)cc2c1 (stereo not given)	–	–	–	–	–	–
O=C(CN(Cc1ccc2c(c1)OCO2)C(=O)CNS(=O)(=O)c1ccccc1)NCC1CCCO1 (stereo not given)	–	–	–	–	–	–
COc1ccc(C(=O)O)cc1S(=O)(=O)NCCCN1CCCC1=O	–	–	–	–	–	–
O=C(C1CCCN(c2ncccn2)C1)N1CCc2ccccc21 (stereo not given)	–	–	–	71.5	83.5	–
O=C(CCc1ccccc1)Nc1cc(Cl)ccc1O	–	–	–	88	99	–
COc1ccc2c(c1OC)C(=O)N(C(C)C(=O)O)C2=O (stereo not given)	–	–	–	–	–	–
CCC(C)(C)n1nnnc1C(c1cc2cc(C)ccc2[nH]c1=O)N1CCCc2ccccc21 (stereo not given)	–	–	–	64	–	–
O=C(NCC1CCCO1)c1cc(-c2ccccc2)on1 (stereo not given)	–	–	2.6	–	–	–
O=C(NCCCn1ccnc1)c1ccco1	–	–	–	–	–	–
COc1ccc2c(c1)cc(C)c1nnc(SCC(=O)N3CCN(C(=O)c4ccco4)CC3)n12	·	·	–	–	–	–
SMILES	PostGolgi yeast	PostGolgi ctrl	CYP2C9 act	CYP2C9 inh	CYP2C19 inhib	CYP2C19 act
CCOC(=O)c1ccc(NC(=O)Nc2ccn(C)n2)cc1	–	–	–	–	–	–
O=C(CN(C(=O)CCC(=O)Nc1nccs1)c1cccc(F)c1)NCC1CCCO1 (stereo not given)	–	–	–	–	–	–
CCOC(=O)N1CCN(Cc2cc(=O)oc3ccc(Cl)cc23)CC1	–	–	–	56	73	–
Cc1ccc(NC(=O)c2ccc(S(=O)(=O)N3CCC(C)CC3)cc2)cc1	–	–	–	–	–	–
C=CCn1c(-c2ccc(N)cc2)nc2ccccc21	–	–	–	–	–	–
N#CCCN1CCN(S(=O)(=O)c2ccc(S(=O)(=O)NC3CCCC3)cc2)CC1	–	–	–	–	–	–
Cc1ccc2[nH]c3c(NCCN4CCOCC4)ncnc3c2c1	–	–	–	–	–	–
CCCCc1ccc(-c2c(C#N)c(N)nc3c2CCCC3)s1	–	–	–	–	–	–
c1ccc(Cn2nnc3c(N4CCC5(CC4)OCCO5)ncnc32)cc1	–	–	·	·	·	·
CC(=O)NCCn1c(SCc2cc(F)ccc2F)nc2ccccc2c1=O	–	–	–	99.2	76.2	–
CCOc1cccc(=O)c2c(C)n(C)c(C)c12	–	–	–	–	52	–
COc1ccc(C)cc1S(=O)(=O)Nc1cccc(SC)c1	–	–	–	–	–	–
Cc1cc(NC(=O)CSc2nnc(COc3cccc(C)c3C)n2Cc2ccco2)no1	–	–	–	–	–	–
COCCCNC(=O)c1ccc(Cn2c(=O)c3ccccc3n(Cc3cc(C)ccc3C)c2=O)cc1	–	–	–	82	75	–
CCOCCn1c(CN2CCC(Cc3ccccc3)CC2)nc2c1c(=O)n(C)c(=O)n2C	·	·	–	–	–	–
O=C(NCC(F)(F)F)N1CCOCC1	–	–	–	–	–	–
CC(NC(=O)c1cc(-c2ccc(Br)cc2)on1)c1ccccc1 (stereo not given)	–	–	–	–	–	–
CCCCN1C(=O)c2ccc(C(=O)Nc3cccc(C)c3C)cc2C1=O	–	–	–	–	–	–
CCNc1cc(N2CCN(S(=O)(=O)c3ccc4c(c3)CCCC4)CC2)ccc1[N+](=O)[O-]	–	–	–	–	54.1	–
CC12CN3CC(C)(CN(C1)C3c1ccc3c(c1)OCO3)C2=O (stereo not given)	–	–	–	–	53	–
O=C1C2C3C=CC(C3)C2C(=O)N1/N=C/c1cn(Cc2ccc(F)cc2)c2ccccc12 (stereo not given)	–	37	–	–	–	–
COc1cccc(/C=N/n2cncn2)c1OCC#N	–	–	–	–	78	–
O=C(CCN1CCN(CC(=O)Nc2ccccc2Cl)CC1)Nc1ccccc1F	–	–	–	–	77.1	–
CCCN(CC1CC1)c1nc(N)c2c(N)nc(OC)cc2c1C#N	–	34.5	–	–	–	–
CCc1cccc2c(SCC(=O)NCC3CCCO3)nc(-c3ccc(F)cc3)nc12 (stereo not given)	–	–	–	–	–	–
SMILES	PostGolgi yeast	PostGolgi ctrl	CYP2C9 act	CYP2C9 inh	CYP2C19 inhib	CYP2C19 act
O=c1cc(NCc2ccco2)c2ccccc2o1	–	–	–	–	–	–
O=C1CC(N(C(=O)c2ccco2)c2cccc(Cl)c2)C(=O)N1c1cccc(Cl)c1 (stereo not given)	–	–	–	92	91	–
CCn1nnnc1-c1ccc(OC)c(S(=O)(=O)Nc2ccc(C)c(C)c2)c1	–	–	–	62	–	–
S=C(NCc1ccccc1)NCc1ccccc1	–	–	–	–	90	–
Cc1ccc(C)c(CSc2nnc(-c3cccnc3)n2N)c1	–	–	–	–	–	–
O=C(CCn1cccc1)Nc1ccc(F)cc1	–	–	–	–	61.5	–
Cc1ccc(-c2cc(C(=O)NCc3ccco3)c3ccccc3n2)o1	–	–	–	–	–	–
CCC1(C)OC(=O)N2CCc3c(C)[nH]c4c(C)ccc(c34)C21C (stereo not given)	–	31.5	–	69.9	69.3	–
Cc1cc2ccccc2n2c(SCC(=O)NCc3cccs3)nnc12	–	–	–	–	64	–
C=CCCCCCCCCC(=O)NNC1=CC(=O)CC(C)(C)C1	–	–	–	51	–	–
